Molecules are shown by their SMILES. Measured potencies and affinities stand elsewhere. Active and inactive are the calls of the source. The rule behind the calls is not given here.

A short description of the test: Vero cell cytotoxicity, dose response, cytotoxicity control for M. tuberculosis growth inhibitor project, Vero cells, purified and synthesized compounds, set 4 (AID 504854). The following applies: series mostly up to 100 µM.
In the case of `COc1cccc(NC(=O)CSc2nc3c(c(=O)[nH]2)CCC3)c1`, the outcome was inactive.

For `O=c1[nH]c(=S)[nH]c2ccccc12`, the outcome was inactive.

Regarding `O=C(CSc1ccccn1)NC1CCCCC1`, the compound was classed as inactive.

For the compound `Cc1cnc(SCC(=O)NC2CCCCC2)[nH]c1=O`, the outcome was inactive.

For the compound `CC(C)CCNC(=O)CSc1nc2ccccc2c(=O)[nH]1`, the call was inactive.

For `Cc1nc(SCC(=O)NC2CCCC2)[nH]c(=O)c1C`, the call was inactive.

As for `O=C(CSc1nccc(=O)[nH]1)NC1CCCCC1`, the outcome was inactive.

As to `Nc1c(C(=O)NC2CCCCC2)nsc1C(=O)OCC(=O)NC1CCCCC1`, the call was inactive.

For `Cc1c[nH]c(=S)[nH]c1=O`, the outcome was inactive.

For `Cc1[nH]c(=S)[nH]c(=O)c1C`, the call was inactive.

In the case of `CN1CCC(NC(=O)CSc2nc3ccccc3c(=O)[nH]2)CC1`, the call was inactive.

On to `Cc1ccc(NC(=O)COC(=O)CCc2c[nH]c3ccccc23)cc1[N+](=O)[O-]`, for which the compound was called inactive.

Take `Cn1c(SCC(=O)NC2CCCCC2)nc2ccccc2c1=O`: the compound was classed as inactive.

For the compound `COC(=O)c1ccc(CNc2c(N3CCCC3)c(=O)c2=O)cc1`, the call was inactive.

As to `Cc1cc(=O)[nH]c(=S)[nH]1`, the call was inactive.

Consider `CCOC(=O)CSc1nc(C)c(C)c(=O)[nH]1`, for which the compound was classed as inactive.

Consider `COc1ccc(NC(=O)CSc2nc3ccccc3c(=O)[nH]2)cc1`, for which the compound was called inactive.

Consider `NC(=O)CSc1nc2ccccc2c(=O)[nH]1`, for which the result was inactive.

Take `Cc1nc(SCC(=O)NCCC(C)C)[nH]c(=O)c1C`: the compound was classed as inactive.

Regarding `Cc1cc(=O)[nH]c(SCC(=O)NC2CCCCC2)n1`, the compound was classed as inactive.

With `CN(C)C(=O)CSc1nc2ccccc2c(=O)[nH]1`, the call was inactive.

For the compound `Cc1nc(SCc2ccccc2Cl)[nH]c(=O)c1C`, the compound was classed as inactive.

Regarding `CCC(Sc1nc2ccccc2c(=O)[nH]1)C(=O)NC1CCCCC1` (stereo not drawn), the result was inactive.

In the case of `O=C(CSc1ncccn1)NC1CCCCC1`, the result was inactive.

With `CCSc1nc(C)c(C)c(=O)[nH]1`, the call was inactive.

With `Cc1nc(SCC(N)=O)[nH]c(=O)c1C`, the call was inactive.

For `Cc1nc(SCC(=O)N(C)c2ccccc2)[nH]c(=O)c1C`, the outcome was inactive.

On to `CC[N+](C)(CC)CCCCOc1ccc2c(c1)C(=O)c1cc(OCCCC[N+](C)(CC)CC)ccc1-2`, for which the outcome was inactive.

Consider `Cc1cccc(/C=C/C(=O)c2ccc([N+](=O)[O-])o2)c1`, for which the compound was classed as inactive.

For the compound `O=C(CSc1nc2ccccc2c(=O)[nH]1)NC1CCCCC1`, the compound was called inactive.

Regarding `CCOC1OC(=O)C(Cl)=C1Nc1ccccc1C` (stereo not drawn), the compound was called inactive.

`O=C(CSc1nc2ccccc2c(=O)[nH]1)N1CCOCC1`: the compound was classed as inactive.

`Nc1cc(=O)[nH]c(SCC(=O)NC2CCCCC2)n1`: the compound was called inactive.
